Pf apPOL block – Pf-apPOL inhibitors, biochemical, fluorescence; Recombinant Pf-apPOL, molecular beacon fluorescence, 1.5 h; AID 1794808, 2022; Plasmodium falciparum apicoplast DNA polymerase (apPOL); inhibition, % at 10 µM; 210,000 tested, 0.25% active
mHTT-CaM PPI inh – mutant huntingtin-calmodulin interaction inhibitors – biochemical, AlphaScreen, primary screen; P42858; AlphaScreen His-mHTT/GST-CaM binding, luminescence; inhibition, % at 15 µM; 190,000 tested, 3.6% active
Large screens that a line does not name were inactive; ! = repeats disagree. Most compounds without a hit are left out; they make up all but 3.5% or so of the library. Cut-off read from the data, not from the text of the source: active = inhibition above about 50%; inactive = the rest.

NCCc1c[nH]c2ccc(OCc3ccccc3)cc12	mHTT-CaM PPI inh 80.1!
O=C1Nc2ccccc2OC1C(=O)N1CCC2(CC1)OCCO2 (stereo not drawn)	none
CN(C)C(CN)c1cn(C)c2ccccc12 (stereo not drawn)	mHTT-CaM PPI inh 69.4
CC1CCN(C(=O)C(C2CCCC2)N2CCN(C(=O)Cc3cccs3)CC2)CC1 (stereo not drawn)	none
COCCNC1Cc2ccccc2C1	none
O=[N+]([O-])c1c(Br)sc(Br)c1[N+](=O)[O-]	mHTT-CaM PPI inh 51.8 (no result: Pf apPOL block)
CC(=O)c1c(C)n(Cc2ccco2)c2ccc(O)cc12	none
COc1ccc(N2CCN(Cc3ccc(Cl)cc3Cl)CC2)cc1	mHTT-CaM PPI inh 61.0
Cc1ccc(CC2C(=O)N(C)C(=O)N(C)C2=O)s1	none
Fc1ccc2c(c1)[C@@H]1C=CC[C@@H]1[C@H](c1cccnc1)N2	none (no result: Pf apPOL block)
O=C(c1ccc2c(c1)ncn2-c1ccc(OCc2ccccc2)cc1)N1CCC2(CC1)OCCO2	mHTT-CaM PPI inh 52.0
c1ccc2c(c1)CCc1c-2[nH]c2ccccc12	mHTT-CaM PPI inh 62.5
Cc1nc(-c2ccccc2)nc2c1CC(=O)N2CCN1CCOCC1	none
CN1CCCN(Cc2c[nH]c3ccccc23)CC1	none
O=C1C2CCCN2C(c2cccnc2)N1c1ccc(Cl)c(Cl)c1 (stereo not drawn)	none
CCc1cc2c(=O)c(-c3ccc4c(c3)OCCCO4)coc2cc1OC(=O)N(C)C	none
O=C(NC(O)C(Cl)(Cl)Cl)c1ccccc1 (stereo not drawn)	none
COc1ccc(N=Cc2cc3c(cc2O)OC(N)=C(C#N)C3c2ccco2)cc1 (stereo not drawn)	mHTT-CaM PPI inh 71.0
COc1ccc(C=C2C(=O)NC(=S)NC2=O)cc1Br	Pf apPOL block 64.2 (no result: mHTT-CaM PPI inh)
COc1ccc(C=C2C(=O)NC(=O)NC2=O)cc1OCc1ccc(Cl)cc1Cl	none
COc1ccc(CC(=O)N2CCN(Cc3ccccc3)CC2)cc1	none
O=C(C1CCN(S(=O)(=O)N2CCCC2)CC1)N1CCC2(CC1)OCCO2	none
COc1cc(CNCCc2c[nH]c3ccccc23)c([N+](=O)[O-])cc1OC	none
CCn1cc(C(=O)NCc2ccc(Br)cc2)c2cccnc21	none
O=[N+]([O-])c1ccc(N2CCN(Cc3cc(F)ccc3F)CC2)cc1	none
CCCN1CCC(NCC2CCCO2)CC1 (stereo not drawn)	none
CN1C(=O)C(=Cc2cccn2-c2ccc(S(N)(=O)=O)cc2)C(=O)N(C)C1=O	none
N#CCC1CCCN2CCCCC12 (stereo not drawn)	none (no result: Pf apPOL block)
O=C(c1ccc(NCc2cccs2)c([N+](=O)[O-])c1)N1CC2CC(C1)c1cccc(=O)n1C2 (stereo not drawn)	none
COc1ccc2c(c1)C1(CCN(C(=O)c3cccs3)C1)C(=O)N2C (stereo not drawn)	none
COc1ccc(C2C(C(=O)N3CCC4(CC3)OCCO4)c3ccccc3C(=O)N2C)cc1 (stereo not drawn)	none
CCSc1nc2ccccc2c(=O)n1-c1ccc(OC)cc1	none
Cc1ccc(N2CCN(CCc3ccccc3)CC2)cc1	none
Nc1cc2nc3ccccc3nc2cc1O	mHTT-CaM PPI inh 100.3
CN1C2CCC1CC(N=Cc1ccccc1)C2 (stereo not drawn)	none (no result: mHTT-CaM PPI inh)
CC12CCC3C(CC=C4CC(O)CCC43C)C1CC(=Cc1cccs1)C2=O (stereo not drawn)	none
O=[N+]([O-])c1ccc(O)c(CN2CCN(c3cccc(Cl)c3)CC2)c1	none
CC(C)C/C(=N\O)c1cn(C)c2ccccc12	none (no result: Pf apPOL block)
CCOc1cc(C(c2c(O)c3ccccc3oc2=O)c2c(O)c3ccccc3oc2=O)ccc1O	mHTT-CaM PPI inh 84.0
Fc1nc(N2CCNCC2)c(F)c(Sc2ccc(Cl)cc2)c1F	mHTT-CaM PPI inh 96.3 (no result: Pf apPOL block)
COc1ccc(NC(=O)c2nc(C)n(C3CCN(C)CC3)c2C)c(OC)c1	Pf apPOL block 58.6
CCc1c(C(=O)O)nnn1Cc1cc(C)ccc1C	none
O=C1c2ccccc2-c2c3c(cc4ccnc1c24)OCO3	Pf apPOL block 77.0 (no result: mHTT-CaM PPI inh)
O=Cc1nc2ccccc2n1Cc1ccccc1	none
CCn1cc(C(=O)O)c(=O)c2c(N)c(F)c(N3CCNCC3)c(F)c21	none
Ic1ccc2c(c1)C1C=CCC1C(c1cccnc1)N2 (stereo not drawn)	mHTT-CaM PPI inh 97.0
O=C1c2ccccc2C(=O)c2ccccc21	none (no result: mHTT-CaM PPI inh)
Cc1ccc(-n2cccc2C=C2C(=O)NC(=O)NC2=O)cc1Cl	mHTT-CaM PPI inh 80.0
C=CCOc1ccc(CC2C(=O)N(C)C(=O)N(C)C2=O)cc1	mHTT-CaM PPI inh 100.1
Nc1cc2nc3ccccc3nc2cc1N	none (no result: Pf apPOL block)
COc1ccc(OC)c(CNCCc2ccc([N+](=O)[O-])cc2)c1	none
O=C1NC(=S)NC(=O)C1=Cc1cc2c(cc1[N+](=O)[O-])OCO2	none
O=C(O)c1cccc2c1NC(C(=O)O)C1CC(Sc3ccccc3[N+](=O)[O-])C(Cl)C21 (stereo not drawn)	mHTT-CaM PPI inh 77.0
CCCOc1ccc(CNC(=O)c2nc(C)n(C3CCN(C)CC3)c2C)cc1	none
CCN(CC)c1ccc(CC2C(=O)N(C)C(=O)N(C)C2=O)cc1	mHTT-CaM PPI inh 56.7
O=C(Cc1ccsc1)N1CCCN(C2CCN(Cc3ccc(F)cc3)C2=O)CC1 (stereo not drawn)	none
Cc1cccc(N2CCN(CCc3ccccc3)CC2)c1C	mHTT-CaM PPI inh 100.2
Clc1ccc(CN2CCN(c3ccccc3)CC2)c(Cl)c1	none
COc1ccc(OC)c(NC(=O)c2nc(C)n(C3CCN(C)CC3)c2C)c1	none
CN(C)c1ccc(CN2CCN(c3ccc(F)cc3)CC2)cc1	none
O=C(c1cc(-c2cccs2)[nH]n1)N1CC2CC(C1)c1cccc(=O)n1C2 (stereo not drawn)	none
O=C(COc1ccccc1)N1CCCN(Cc2noc(-c3ccccc3)n2)CC1	none
c1ccc(Oc2ccc3[nH]cc(CCN4CC4)c3c2)cc1	mHTT-CaM PPI inh 71.9 (no result: Pf apPOL block)
O=c1oc2ccccc2c(O)c1C(c1cccnc1)c1c(O)c2ccccc2oc1=O	none
Cn1c(=O)c2c(c3ccccc31)NC(=S)NN=C2	mHTT-CaM PPI inh 97.2 (no result: Pf apPOL block)
C=CCN(C(=O)CN1C(=O)C(C)N=C(c2ccccc2)c2ccccc21)c1ccccc1 (stereo not drawn)	none
c1cncc(CN2CCN(C3CC4CCC3C4)CC2)c1 (stereo not drawn)	none
Cc1nn(-c2ccccc2)c([Se])c1C=NC1CCCCC1	mHTT-CaM PPI inh 63.0
O=C1C=CC(=O)c2c(O)cccc21	Pf apPOL block 96.7 (no result: mHTT-CaM PPI inh)
O=Cc1nc2ccccc2n1Cc1ccc(Cl)cc1Cl	mHTT-CaM PPI inh 95.4
CCCCN1C(=O)NC(=O)/C(=C\c2cn(Cc3ccccc3)c3ccccc23)C1=O	none
NCCc1c[nH]c2ccccc12	none (no result: mHTT-CaM PPI inh)
COc1cc(C=C2C(=O)NC(=O)NC2=O)ccc1OCC(=O)O	none
Cc1cccc(OCC(=O)N2CCN(Cc3ccccn3)CC2)c1	none
O=C1C2CCCN2C(c2ccncc2)N1c1ccc(Cl)c(Cl)c1 (stereo not drawn)	mHTT-CaM PPI inh 85.3
CCOc1ccc(CNC(=O)c2nc(C)n(C3CCN(C)CC3)c2C)cc1OC	none
O=[N+]([O-])c1cc2c(cc1CNCCc1c[nH]c3ccccc13)OCO2	mHTT-CaM PPI inh 68.4
c1cnc2nc(N3CCNCC3)oc2c1	none (no result: Pf apPOL block)
O=C(Nc1cccc(Cl)c1Cl)c1cccn(Cc2cccc([N+](=O)[O-])c2)c1=O	none
CN(C)c1ccc(CN2CC=C(c3ccc(F)cc3)CC2)cc1	mHTT-CaM PPI inh 51.7
CCC12C=CCN3CCC4(C(=C(C(=O)OC)C1)Nc1ccccc14)C32 (stereo not drawn)	none (no result: mHTT-CaM PPI inh)
COc1ccc(CCN(C)Cc2cc(OC)c(OC)cc2[N+](=O)[O-])cc1OC	none
COc1ccc(-n2cnc3cc(C(=O)N4CCC5(CC4)OCCO5)ccc32)cc1	none
